Inconclusive results are not listed. Entries that show only a call come without a potency. Activity calls are given as the source filed them. Calls follow the shape of the dose curve; as a rule, active = well fitted cell-killing curve with a large enough effect; inconclusive = small, poorly fitted or top-dose-only effect; inactive = flat fitted curve, though single readings scatter.
Assay: Quantitative highthroughput screen to assess conditional lethalithy of NOMO1 cells grown in RPMI1640 with untreated serum (RPMI+s) (AID 1963876); also: nearly all actives have a fitted effect of over 35% in size
Settings: NOMO1 AML cells in RPMI+serum, CellTiter-Glo viability, 48 h; series mostly up to 45.8 µM
Source text: Assay Provider: Jason Cantor Ph.D.
Department of Biochemistry
University of Wisconsin-Madison, Madison, WI, USA
Chemical screening studies have identified drug sensitivities across hundreds of cancer cell lines but most putative therapeutics fail to translate. Discovery and development of drug candidates in models that more accurately reflect nutrient levels in human blood is a major challenge. Here we performed high-throughput screens in conventional versus Human Plasma-Like Medium (HPLM) to identify compounds that were "missed" when screening using the artificial culture condition. Sets of conditional anticancer compounds spanned phases of clinical development and included non-oncology drugs were assessed. […] We also traced conditional phenotypes for several chemotherapeutics to availability of HPLM-specific metabolites and confirmed others for compounds whose reported targets are encoded by nonessential genes. Our findings establish generalizable strategies for exploiting conditional lethality in HPLM to reveal therapeutic candidates and mechanisms of action in cancer cells.
Described herein are the results of each viability screens against three cell lines: NOMO1 (an acute myeloid leukemia cell line); P12-Ichikawa (a T-cell acute lymphoblastic leukemia); and SEM (a B-cell ALL). Each assay was screened using 3 different cell culture media: homemade human plasma-Like medium with 10% dialyzed fetal bovine serum (HPLM+ds); RPMI1640 with 10% untreated FBS and 5mM glucose (RPMI+s); and RPMI1640 with 10% dialyzed fetal bovine serum and 5 mM glucose (RPMI+ds).
PROTOCOL TABLE (as described by Inglese J, Shamu CE and Guy RK. 2007)
SEQUENCE No. (e.g., 1, 2, 3, etc.); […] (e.g., Cells, Incubation, Reagent, etc.); VALUE and DESCRIPTION.
1; Cells; 5 uL; white, solid bottom 1536-well Greiner assay plate.
2; Compounds; 23 nL; Kalypsis pin tool (Wako USA) equipped with a 1536-well pin head to transfer to the assay plates.
3; Incubation; 48 hours; 37C incubation.
4; Reagent; 3 uL; CellTiter Glo (Promega).
5; Incubation; 5 min, room temperature
6; Detection; Luminescence, Viewlux PerkinElmer.
NOTES (numbers refer to Sequence numbers above)
1. Briefly, 5 ul of cell reagent was dispensed using a Multidrop Combi Dispenser. The NOMO1 and SEM cells were plated at 500 cells/well and the P12-Ichikawa line at 1000 cells/well.
2. After seeding the cells, 23 nL of MIPE 4.1 library compounds (in DMSO) were added to each plate using a Kalypsys 1536 Pintool dispenser. Bortezomib at final concentration of […] and DMSO were added to each plate as positive and negative controls respectively. For each screen, MIPE 4.1 compounds were added over an eleven-point concentration range […] in 3-fold dilutions.
3. Each plate was covered with a stainless steel gasketed lid to prevent evaporation and incubated for 48 hour at 37C, 95% relative humidity, and 5% CO2.
4-5. Three microliter CellTilter-GloTM luminescent substrate mix (Promega) reagent was added to the assay plate and incubated at room temperature for 5 min.
6. The luminescence signal was measured using a ViewLux (PerkinElmer) multiplate reader with a 2 second exposure time per plate. Data for each compound were normalized as percent viability such that measurements for DMSO and the empty well controls in each plate were defined as 100% and 0%, respectively.
In the case of CCNC(=O)C[C@@H]1N=C(c2ccc(Cl)cc2)c2cc(OC)ccc2-n2c(C)nnc21, the Potency is reported as 9350 nM (active).
In the case of NC1=NC(=O)N2CC12 (stereo not given), the Potency is reported as 5900 nM (active).
For CCCC[N+]1(C)[C@H]2CC(OC(=O)[C@H](CO)c3ccccc3)C[C@H]1[C@H]1O[C@H]12 (stereo not given in full), the Potency was 18700 nM (active).
For O=C(N[C@H]1CN2CCC1CC2)c1ccc(Cl)cc1, the Potency was “inactive”.
With O=C(NCC1CCOCC1)c1cnc(Nc2ccc(Cl)cc2Cl)nc1C(F)(F)F the Potency was “inactive”.
In the case of Cc1c(C(=O)Nc2cccc(C(F)(F)F)c2)cc(-c2ccccc2)n1CCCN1CCOCC1, the Potency is reported as “inactive”.
In the case of Clc1ccccc1C(c1ccccc1)(c1ccccc1)n1cccn1, the Potency is reported as “inactive”.
With COC1(CS(=O)c2ccccc2)CCN(CCc2c[nH]c3ccc(F)cc23)CC1 (stereo not given) the Potency was “inactive”.
For CC(C)C[C@H](CN)CC(=O)O, the Potency was “inactive”.
In the case of C[C@](O)(CS(=O)(=O)c1ccc(F)cc1)C(=O)Nc1ccc(C#N)c(C(F)(F)F)c1, the Potency is reported as “inactive”.
For NCC1(CC(=O)O)CCCCC1, the Potency was “inactive”.
With C[C@@H]1[C@@H](CC(C[C@H]2O[C@@H]3O[C@]4(C)CC[C@@H]5[C@H](C)CC[C@@H]([C@H]2C)[C@@]35OO4)C[S+](=O)([O-])c2ccc(COC(=O)N(C)C)cc2)O[C@@H]2O[C@]3(C)CC[C@H]4[C@H](C)CC[C@@H]1[C@@]24OO3 (stereo not given in full) the Potency was 833 nM (active).
For CC(C)CC(N(C)C)C1(c2ccc(Cl)cc2)CCC1 (stereo not given), the Potency was “inactive”.
With C[C@]12CC[C@H]3[C@@H](CCC4=CC(=O)CC[C@@]43C)[C@H]1CC[C@H]2O the Potency was “inactive”.
For CC1=C2C[C@@H]3[C@@H](CC=C4C[C@@H](O)CC[C@@]43C)[C@@H]2CC[C@]12O[C@H]1C[C@H](C)CN[C@H]1[C@H]2C, the Potency was “inactive”.
In the case of CN(C)CCc1ccc(O)cc1, the Potency is reported as “inactive”.
In the case of CN1C(=O)COc2c(C(=O)NC3CN4CCC3CC4)cc(Cl)cc21 (stereo not given), the Potency is reported as “inactive”.
For CN(C)[C@@H]1C(=O)C(C(N)=O)=C(O)[C@@]2(O)C(=O)C3=C(O)c4c(O)cccc4[C@@](C)(O)[C@H]3C[C@@H]12, the Potency was “inactive”.
For COc1cccc2c1[C@]13CCN(CC4CC4)[C@H](C2)[C@]1(OC)CCC(=O)C3, the Potency was “inactive”.
In the case of O=C1CC[C@@]2(O)[C@H]3Cc4ccc(O)c5c4[C@@]2(CCN3CC2CC2)[C@H]1O5, the Potency is reported as 7430 nM (active).
With Cc1c(N)nc([C@H](CC(N)=O)NC[C@@H](N)C(N)=O)nc1C(=O)N[C@H](C(=O)N[C@@H](C)[C@H](O)[C@@H](C)C(=O)N[C@@H](C(=O)NCCc1nc(-c2nc(C(=O)NCCC[S+](C)C)cs2)cs1)[C@@H](C)O)C(O[C@H]1O[C@H](CO)[C@H](O)[C@@H](O)[C@@H]1O[C@H]1O[C@H](CO)[C@@H](O)[C@H](OC(N)=O)[C@H]1O)c1cnc[nH]1 (stereo not given in full) the Potency was 1180 nM (active).
With C[C@]12CC[C@H]3[C@@H](CCC4=CC(=O)CC[C@@]43C)[C@H]1CC[C@H]2OC(=O)CCC1CCCC1 the Potency was “inactive”.
In the case of CCCC(C)(COC(N)=O)COC(=O)NC(C)C (stereo not given), the Potency is reported as “inactive”.
For CC(C)(O)C=CC(=O)[C@](C)(O)[C@H]1[C@H](O)C[C@]2(C)[C@@H]3CC=C4[C@@H](C=C(O)C(=O)C4(C)C)[C@]3(C)C(=O)C[C@@]12C, the Potency was 187 nM (active).
For CN1CCN(c2ccc([N+](=O)[O-])c3no[n+]([O-])c23)CC1, the Potency was “inactive”.
In the case of CCOc1ccccc1-n1c(C(C)N2CCN(C(=O)COc3ccc(Cl)cc3)CC2)nc2ccccc2c1=O (stereo not given), the Potency is reported as 1320 nM (active).
For COc1cc(C(=O)N2CC[C@@H](O)[C@@H](N)C2)cc2nc(-c3cc4ccccc4n3CC3CC3)n(C)c12, the Potency was 933 nM (active).
In the case of CCOC(=O)c1cncn1[C@H](C)c1ccccc1, the Potency is reported as “inactive”.
For O=C(O)c1nn(Cc2ccc(Cl)cc2Cl)c2ccccc12, the Potency was “inactive”.
With CC(C)c1cccc(C(C)C)c1O the Potency was “inactive”.
For C#C[C@]1(O)C=C[C@@H]2[C@@H]3CCC4=CC(=O)CC[C@@H]4[C@H]3CC[C@@]21CC, the Potency was “inactive”.
In the case of c1ccc(CCCN2CCN(CCOC(c3ccccc3)c3ccccc3)CC2)cc1, the Potency is reported as “inactive”.
In the case of CNC(=O)c1ccc(N2C(=S)N(c3ccc(C#N)c(C(F)(F)F)c3)C(=O)C23CCC3)cc1F, the Potency is reported as “inactive”.
For C[C@]12COC(=O)C[C@@H]1CC[C@@H]1[C@H]2CC[C@@]2(C)[C@H]1CC[C@]2(C)O, the Potency was “inactive”.
For CN1CCN(C(=O)O[C@H]2c3nccnc3C(=O)N2c2ccc(Cl)cn2)CC1, the Potency was “inactive”.
With O=c1[nH]c2ccccc2n1CCCN1CCC(n2c(=O)[nH]c3cc(Cl)ccc32)CC1 the Potency was “inactive”.
In the case of COc1ccc(CC2NCCc3cc(OC)c(OC)cc32)cc1OC (stereo not given), the Potency is reported as “inactive”.
For O=[N+]([O-])c1ncc[nH]1, the Potency was “inactive”.
For CCN1C[C@]2(OC(=O)c3ccccc3NC(C)=O)CC[C@H](OC)[C@@]34[C@H]5CC6[C@@H](OC)C[C@](O)(C(C[C@@H]23)[C@@H]14)[C@@]5(O)[C@@H]6OC, the Potency was “inactive”.
With COC[C@H]1OC(=O)c2coc3c2[C@@]1(C)C1=C(C3=O)[C@@H]2CC[C@H](O)[C@@]2(C)C[C@@H]1OC(C)=O the Potency was “inactive”.

From PubChem BioAssay (NCATS)
Potency is read from the fitted curve at half-maximal effect.
